Shown are actives, neighbours in structure and some others; about 22% of the full set was active somewhere.
Pf growth 96h – P. falciparum growth inhibition at 96 hour, primary screen for plastid delayed-death inhibitors; P. falciparum luciferase reporter growth, 96 h; Potency, µM (highest dose often 28.7 µM), for the others: at the top dose activity change, negative = inhibition, actives largely listed as inhibitors; actives 6.9% (n = 320,000); AID 504834; note: potency is the fitted concentration of half-maximal effect; % is set by controls: 0 for no effect and ±100 for the full control effect
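P. falciparum expressing integrated firefly luciferase grown in erythrocytes (2% hematocrit, 0.05% parasitemia final) with compounds for 96 hours at 37 C, 5% CO2. Growth inhibition read as loss of luminescence after adding luciferase detection reagent.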
Shiga inhibitor – Shiga toxin inhibition; Vero cells, Shiga toxin protein synthesis inhibition reporter; inhibition, % at 38.7 µM; actives 9.2% (n = 290,000); in the data active = inhibition mostly above about 28%, no sharp cut-off; inactive = mostly below about 43%; note: 0% is about no effect
LmPK inh – LmPK (Leishmania mexicana) enzyme inhibition | purified LmPK, Kinase-Glo ATP luminescence, 1 h | Potency, µM (highest dose often 57.5 µM), for inactives: top-dose activity change, negative = inhibition, actives largely listed as inhibitors | actives 0.37% (n = 290,000); note: potency is the fitted concentration of half-maximal effect; % is set by controls: 0 for no effect and ±100 for the full control effect
Target sequence (Q27686 whole entry, looked up): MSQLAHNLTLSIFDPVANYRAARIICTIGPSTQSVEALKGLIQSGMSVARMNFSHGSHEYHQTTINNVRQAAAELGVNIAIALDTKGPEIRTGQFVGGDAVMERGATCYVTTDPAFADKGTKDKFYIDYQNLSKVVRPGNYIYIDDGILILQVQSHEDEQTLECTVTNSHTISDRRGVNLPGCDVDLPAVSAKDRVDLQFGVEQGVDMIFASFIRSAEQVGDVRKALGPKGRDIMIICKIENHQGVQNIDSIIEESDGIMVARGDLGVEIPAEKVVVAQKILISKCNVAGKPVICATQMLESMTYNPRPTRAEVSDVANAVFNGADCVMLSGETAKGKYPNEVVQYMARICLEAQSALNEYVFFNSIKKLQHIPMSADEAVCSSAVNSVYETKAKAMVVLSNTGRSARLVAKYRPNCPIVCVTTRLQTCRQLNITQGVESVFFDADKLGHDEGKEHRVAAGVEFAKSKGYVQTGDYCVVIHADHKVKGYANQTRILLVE
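qHTS format; LmPK 0.1 nM; substrates PEP 0.5 mM and ADP 0.1 mM. One-hour room-temperature incubation, then coupled luciferase luminescence; 0.5 nM enzyme wells mark activation.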
CHX counter – counter-screen for Shiga toxin inhibitors: cycloheximide protein synthesis inhibition; max response, %; actives 12% (n = 300,000); AID 2314; cell reporter, cycloheximide protein synthesis inhibition counterscreen; in the data active = max response mostly above about 13%, no sharp cut-off; inactive = mostly below about 14%; note: read at 38.3 µM for the half of the compounds with a filed dose; 0% is about no effect
Pf growth 48h – P. falciparum growth inhibition at 48 hours (one generation) | actives 5.9% (n = 310,000) | Potency, µM (top dose mostly 28.7 µM), without a hit: at the highest dose activity change, negative = inhibition, actives largely listed as inhibitors | P. falciparum luciferase growth in erythrocytes, 48 h; note: potency is the fitted concentration of half-maximal effect; % is set by controls: 0 for no effect and ±100 for the full control effect
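Luciferase-expressing parasites in RBCs, 2% Hct / 0.1% parasitemia final; RPMI 1640 + 0.5% Albumax; 37 C, 5% CO2, one generation; luminescence read-out, lower signal = inhibition.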
* marks the source's active call; other numbers are inactive results; i = inactive; ? = inconclusive; nt = no result shown; ! = not confirmed by another sample; [ ] = dose if it differs, or a comment. Unless noted, calls come from the whole dose curve; as a rule, active = well fitted inhibition curve with a large enough effect; inconclusive = small, poorly fitted or top-dose-only effect, or another doubt; inactive = no such curve, though single readings can be large or run the other way.

SMILES	Pf growth 96h	Shiga inhibitor	LmPK inh	CHX counter	Pf growth 48h
C/C(=N/OC(=O)c1ccc(C)cc1)c1cccs1	75.8%	123.0*	10µM*	32.9*	89.9%
O=S1(=O)C=C(Oc2ccc3ccccc3c2)c2ccccc21	-9.0%	63.5	5.7%	7.2	?
CN(C)/C=C/c1c([N+](=O)[O-])c2ccc(O)cc2n1-c1ccccc1	10.4µM*	-6.1	-6.3%	-1.1	?
COC(=O)c1ccc(NC(=O)c2c(C(=O)Nc3ccccc3)sc3nc(C)cc(=O)n23)cc1	11.7µM*	-3.8	-1.9%	-3.1	7.4%
CCN(Cc1ccncc1)C(=O)c1ccc(Br)o1	3.1%	-4.7	-3.1%	-1.0	9.1%
CC(C)c1cc(C(=O)OCC(=O)NC(=O)NCc2ccco2)c(O)c(C(C)C)c1	22.9%	12.6	2.6%	-4.1	11.8%
CCN1CCN(S(=O)(=O)CC2(C)C3CCC2(C)C(=O)C3Br)CC1 (configuration not stated)	-14.7%	-12.2	4.3%	-1.0	11.0%
CCC1(c2ccccc2)NC(=O)N(CC(=O)Nc2cc(S(=O)(=O)N3CCOCC3)ccc2OC(C)C)C1=O (configuration not stated)	?	nt	nt	nt	11.7µM*
C=CCOc1ccc(CN(C)CC(O)COc2cccc3ccccc23)cc1 (configuration not stated)	?	-5.1	5.8%	-3.1	10.4µM*
CCOc1ccccc1Oc1coc2cc(OC(=O)N(C)C)ccc2c1=O	2.5%	55.2*	-4.2%	36.1*	7.4%
c1ccc(CC2CCN(C(c3cccs3)c3nnnn3C3CCCC3)CC2)cc1 (configuration not stated)	nt	-11.9	2.8%	-0.4	1.85µM*
CCOC(=O)C1(CC)NC(c2ccc(N(C)C)cc2)C2C(=O)N(C)C(=O)C21 (configuration not stated)	-2.6%	15.2	-2.5%	-5.3	-3.9%
C/C(=N\NC(=O)c1cccc(N/N=C(\C)c2ccc([N+](=O)[O-])cc2)c1)c1ccc([N+](=O)[O-])cc1	4.15µM*	39.4*	1.6%	16.8*	1.65µM*
CC1Nc2ccc(C(=O)NC3CCCCC3)cc2NC1=O (configuration not stated)	47.6%	-1.6	-3.0%	-2.1	7.7%
CC(=O)Nc1nnc(SCC(=O)c2ccc(F)cc2)s1	-11.4%	71.3	-8.2%	11.9	10.6%
CCOc1ccc(NC(=O)C(C)Sc2nnnn2C)cc1 (configuration not stated)	?	14.7	1.8%	10.8*	21.4%
CCOc1ccc(NC(=S)Nc2ccc(OCc3ccccc3)cc2)cc1	-11.6%	4.1	6.5%	11.2*	-24.3%
O=C(Nc1ccc2[nH]c3c(c2c1)CCCC3)c1ccco1	?	42.0*	0.3%	13.7*	3.7µM*
COc1cc(OC)c2c(c1C(CCN1CCCC(C)C1)c1ccc(N(C)C)cc1)OC(=O)CC2c1ccc(N(C)C)cc1 (configuration not stated)	nt	-11.0	nt	-3.4	nt
COc1cccc(OC)c1C(=O)Nc1cccc(-c2nc3ccccc3[nH]2)c1	32.6%	25.8	-4.7%	0.2	14.2%
COc1ccccc1-c1cc(C(=O)N/N=C/c2ccc(C)o2)c2ccccc2n1	?	-7.4	0.0%	-0.9	?
Cc1cccc(NNC(=O)C2CCC2)c1	20.6%	-8.1	-0.7%	-3.6	0.3%
CCOC(=O)c1c(-c2ccc(C)o2)csc1NC(=O)COC(=O)c1ccc(NC(N)=O)cc1	nt	-16.1	4.7%	-5.7	8.28µM*
CN1CCN(CCOC2c3ccccc3CSc3ccc(Cl)cc32)CC1 (configuration not stated)	10.4µM*	-8.6	3.4%	-6.2	?
CCOC(=O)c1c(NC(=O)Nc2ccc(C)cc2)sc2c1CCN(C)C2	3.7µM*	31.3	-9.1%	17.7	11.7µM*
SMILES	Pf growth 96h	Shiga inhibitor	LmPK inh	CHX counter	Pf growth 48h
CN(Cc1ccccn1)C(=O)C1CCC(=O)N(CCc2ccc(Cl)cc2)C1 (configuration not stated)	1.3%	-4.2	-4.2%	0.6	0.1%
Cc1ccc(-n2c(SCC(=O)NCC3CCCO3)nc3c(c2=O)SCC3)cc1 (configuration not stated)	0.0%	-6.9	4.9%	-1.1	1.6%
O=C(CCN1N=C(c2ccccc2)CCC1=O)NCC1COc2ccccc2O1 (configuration not stated)	-22.1%	-13.4	9.2%	-1.1	-4.6%
CCOC(=O)N1CCN(Cc2nc(N)nc(Nc3ccc(Oc4ccccc4)cc3)n2)CC1	59.1%	23.5	2.5%	14.6*	?
O=C(Nc1ccc(Cl)cc1)Nc1ccccn1	6.7%	102.9*	-2.7%	40.8*	82.6%
CN1C(=O)C(=Cc2coc3ccccc3c2=O)C(=O)N(C)C1=O	30.4%	22.9	-0.5%	20.3*	53.4%
O=C(c1cc2sccc2n1Cc1ccc(F)cc1)N1CCCc2ccccc21	?	47.4	5.7%	1.1	9.28µM*
COc1ccc(C2/C(=C(/O)c3ccccc3)C(=O)C(=O)N2C)cc1OC (configuration not stated)	?	26.7*	-0.6%	14.1*	17.4%
Clc1ccc(SCc2cc(-c3ccccc3)on2)cc1	27.5%	28.3	-1.5%	6.5	39.5%

Screening results deposited in PubChem BioAssay by National Center for Advancing Translational Sciences (NCATS).
